This is a sample that favours compounds with a hit; in the whole collection about 1.2% have one here.
KCNH2 3.1 inh = inhibitors of human KCNH2 3.1 potassium channel isoform. U2OS KCNH2 3.1, thallium flux FluxOr; stronger effect = lower value. 0.95% of 340,000 active. activity change, % (tested at about 1.8 µM);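 active = maximum activity change below -70%; inconclusive = maximum activity change from -70% to -50%; inactive = maximum activity change above -50%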;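 also: thallium influx rate constant from kinetic fluorescence after stimulation buffer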
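U2OS cells transduced with KCNH2 3.1 mutant virus (1.77 x 10^8 /mL, 4 h), plated overnight at 37 C, loaded 45 min with FluxOr dye plus Red40 quencher. Thallium flux rate constant from kinetic reads after stimulation buffer, normalised to controls.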
KCNH2 WT inh = blocks the wildtype human KCNH2 potassium channel | Q12809 | activity change, % at 1.84 µM | U2OS, BacMam KCNH2, thallium flux FluxOr; stronger effect = lower value | 0.37% of 340,000 active | AID 720551;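 active = maximum activity change below -70%; inconclusive = maximum activity change between -70% and -50%; inactive = maximum activity change above -50%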
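U2OS cells were transduced with wild-type KCNH2 virus (2.03 x 10^8 / mL) for 4 h at room temperature, then cultured overnight at 37 C. Thallium flux was read with FluxOr dye. Rate constants were normalized to DMSO controls.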
Tb PFK inh-1 = T. brucei PFK enzyme inhibition. 0.17% of 330,000 active. T. brucei PFK, ADP-Glo luminescence. O15648. Potency, µM (highest dose often 57.5 µM), actives largely listed as inhibitors; also: nearly all actives have a fitted effect of over 60% in size
Target sequence (O15648 whole entry, looked up): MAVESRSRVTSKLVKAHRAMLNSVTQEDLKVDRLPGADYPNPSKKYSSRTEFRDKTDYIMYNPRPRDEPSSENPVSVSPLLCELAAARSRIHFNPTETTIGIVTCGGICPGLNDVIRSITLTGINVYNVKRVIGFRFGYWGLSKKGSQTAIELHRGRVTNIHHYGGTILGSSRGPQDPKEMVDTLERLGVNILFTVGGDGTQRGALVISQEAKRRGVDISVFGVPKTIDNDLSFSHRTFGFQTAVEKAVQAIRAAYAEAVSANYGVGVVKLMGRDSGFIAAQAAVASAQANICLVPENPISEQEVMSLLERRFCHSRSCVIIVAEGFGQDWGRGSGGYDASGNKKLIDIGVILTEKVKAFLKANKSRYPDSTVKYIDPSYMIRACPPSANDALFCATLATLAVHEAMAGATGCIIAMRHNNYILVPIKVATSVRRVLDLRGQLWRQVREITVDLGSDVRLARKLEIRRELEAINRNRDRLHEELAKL
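Activity is normalized to no-enzyme wells (full inhibition) and 1.25 nM enzyme wells (no inhibition). Reaction: 0.5 mM F6P, 0.1 mM ATP, 45 min RT, ADP-Glo luminescence; concentration-response curves fitted and classed by quality.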
PTAP TSG101 blk = blocks PTAP/TSG101 interaction to inhibit HIV-1 budding. Q99816. Fluorescence polarization, FITC-PTAP peptide / Tsg101 binding. Potency, µM (series often up to 115 µM), actives largely listed as inhibitors. 340,000 tested, under 10 active. AID 493005; active = well fitted inhibition curve with a large enough effect in the main read-out, with a control signal flat, not every such curve was filed as active; inconclusive = small, poorly fitted or top-dose-only effect, or effect the other way, or a change in a side signal; inactive = no such curve, though single readings can be large or run the other way
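Tsg101 binding domain (10 uM final) was mixed with compound and a FITC-labeled PTAP peptide (50 nM final) in HEPES pH 7.5 buffer with NaCl, Tween 20, EDTA and TCEP; fluorescence polarization was read after 20 min at r.t.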
TbPFK ATP = inhibits T. brucei PFK measured by ATP depletion; shares compounds with Tb PFK inh-1; Tb PFK enzyme, ATP depletion, Kinase-Glo Plus luminescence; Potency, µM (titrated, usually from 57.5 µM); 47% of 1,100 active; calls by dose curve; also: nearly all actives have a fitted effect of over 60% in size
Tb PFK inh-2 = T. brucei PFK enzyme inhibition, hit validation | shares compounds with Tb PFK inh-1 | purified T. brucei PFK, ADP-Glo luminescence, 45 min | Potency, µM (series often up to 57.5 µM), actives largely listed as inhibitors | 41% of 1,100 active; also: nearly all actives have a fitted effect of over 60% in size
Large screens that a line does not name were inactive (follow-up assays come after a bar, where shown). Unless noted, calls follow the shape of the dose curve; as a rule, active = well fitted inhibition curve with a large enough effect; inconclusive = small, poorly fitted or top-dose-only effect, or effect the other way; inactive = flat fitted curve, though single readings scatter.

C1CN(P2(N3CC3)=NP(N3CC3)(N3CC3)=NP(N3CC3)(N3CC3)=N2)CCO1 (configuration not stated)	none (no result: Tb PFK inh-1, PTAP TSG101 blk)
c1ccc2sc(NC3=NCCN3)nc2c1	none
N#CCSc1nnc(CNc2cccc(Cl)c2)o1	Tb PFK inh-1 24µM | TbPFK ATP 13µM | Tb PFK inh-2 21µM
O=C(O)C(Br)CBr (configuration not stated)	none
CN1CCN(C(=O)COc2ccc(S(=O)(=O)Nc3ccc(F)cc3)cc2)CC1	none
O=c1c2ccccc2nc(/C=C\c2ccccc2[N+](=O)[O-])n1-c1ccccc1O	none
CC12CC1(C)C(=O)N(c1cc(Cl)cc(Cl)c1)C2=O (configuration not stated)	none (no result: Tb PFK inh-1)
Nc1ccc2nc(-c3cccc(-c4nc5ccc(N)cc5[nH]4)c3)[nH]c2c1	Tb PFK inh-1 inconclusive | TbPFK ATP inactive | Tb PFK inh-2 inactive
COc1ccc(N2CCN(Cc3nc(-c4ccccc4)no3)CC2)cc1	Tb PFK inh-1 24µM | TbPFK ATP inactive | Tb PFK inh-2 inactive
CCOc1cc2c(cc1OCC)-n1cccc1C(c1cccc(F)c1F)NC2 (configuration not stated)	none
OCCOc1ccccc1	none
COC(=O)C1=C(c2ccc(Cl)c(C(F)(F)F)c2)C[C@@H]2CC[C@H]1N2C	none
Cn1cnc(CCN)c1	none (no result: Tb PFK inh-1)
CC12CCC3C(CCC4CC(=O)C(C(O)C(F)(F)F)CC43C)C1CCC2O (configuration not stated)	none (no result: Tb PFK inh-1)
COC(=O)C1=C(c2ccc(F)cc2F)C[C@@H]2CC[C@H]1N2C(=O)NCc1ccc(C(F)(F)F)cc1	none
Cc1c(C=C2C(=O)N(C)C(=S)N(C)C2=O)c2ccccc2n1CC(=O)NCC1CCCO1 (configuration not stated)	Tb PFK inh-1 inconclusive
N#Cc1c(N)nc2c(c1N)CC(CCl)O2 (configuration not stated)	Tb PFK inh-1 inconclusive | TbPFK ATP inactive | Tb PFK inh-2 inactive
CN1CCc2ccccc2Cc2[nH]c3ccccc3c2CC1	Tb PFK inh-1 12µM | TbPFK ATP 15µM | Tb PFK inh-2 13µM
O=C(Nn1cnnc1)c1ccc(Cl)c([N+](=O)[O-])c1	Tb PFK inh-1 inconclusive | TbPFK ATP inactive | Tb PFK inh-2 inconclusive
Cc1cc(NS(=O)(=O)c2ccc(NC(=O)COc3ccc(Br)cc3)cc2)nc(C)n1	Tb PFK inh-1 inconclusive | TbPFK ATP 8.49µM | Tb PFK inh-2 23.9µM
O=C(NCC1CCN(Cc2cccc(Cl)c2)CC1)Nc1ccc(Cl)cc1	KCNH2 3.1 inh inconclusive, Tb PFK inh-1 inconclusive | TbPFK ATP inconclusive | Tb PFK inh-2 inconclusive
COc1ccc(OC)c(CN2CCC(CNC(=O)Nc3cccc(Cl)c3)CC2)c1	Tb PFK inh-1 inconclusive | TbPFK ATP inconclusive | Tb PFK inh-2 inconclusive
CCC(=NCc1ccco1)c1c(O)n(-c2ccccc2C)c(=O)[nH]c1=O	none
O=C(COc1ccc(Cl)cc1)Nc1cccc(S(=O)(=O)NC2=NCCCCC2)c1	Tb PFK inh-1 3.01µM | TbPFK ATP 2.69µM | Tb PFK inh-2 6.01µM
Cc1nc2c(C(=O)N3CCC4(CC3)OCCO4)cnn2c(C)c1Cc1cccc(Cl)c1	none
Cc1cc(C(=O)COC(=O)c2cc(Cl)c(O)c(Cl)c2)c(C)n1C	Tb PFK inh-1 17µM | TbPFK ATP inconclusive | Tb PFK inh-2 inactive
Cc1ccc(NS(=O)(=O)c2cc(NC(=O)c3ccc4c(c3)NC(=O)CS4)ccc2C)c(C)c1	Tb PFK inh-1 21µM | TbPFK ATP 15µM | Tb PFK inh-2 24µM
COc1ccccc1CC(=O)Nc1ccc2c(c1)C(=O)NC2=O	Tb PFK inh-1 inconclusive | TbPFK ATP inconclusive | Tb PFK inh-2 inconclusive
O=C(O[C@@H]1OC2COC(=O)c3cc(O)c(O)c(O)c3-c3c(cc(O)c(O)c3O)C(=O)O[C@@H]([C@H]1O)[C@@H]2O)c1cc(O)c(O)c(O)c1	Tb PFK inh-1 2.1µM | TbPFK ATP 0.067µM | Tb PFK inh-2 0.085µM
O=C(COc1ccc([N+](=O)[O-])cc1)Nc1cc(C(=O)O)cc(C(=O)O)c1	Tb PFK inh-1 inconclusive | TbPFK ATP 13µM | Tb PFK inh-2 27µM
O=C(CN1CCOCC1)Nc1ccc(Br)cc1C(=O)c1ccccc1	none
Oc1ccc(O)c(Cc2nc3ccccc3s2)c1	Tb PFK inh-1 30µM | TbPFK ATP 24µM | Tb PFK inh-2 inconclusive
CN1C(=O)N(C)C(=O)C2(Cc3cc(NC(=O)c4ccccc4)ccc3N3CCCC32)C1=O (configuration not stated)	none
COC(=O)c1ccc(NC(=O)CSc2nc3ccc(N4C(=O)C5C6C=CC(C6)C5C4=O)cc3s2)cc1 (configuration not stated)	none
Cc1cccc(C(=O)Nc2ccc3c(c2)C(=O)NC3=O)c1	Tb PFK inh-1 inconclusive | TbPFK ATP inconclusive | Tb PFK inh-2 30µM
Cc1ccc(OCC(=O)N2CCN(C)CC2)c(Br)c1	none
CCOC(=O)Cn1c(=N)n(CCOc2cccc(C)c2)c2ccccc21	Tb PFK inh-1 13µM | TbPFK ATP 11µM | Tb PFK inh-2 13µM
C=C1C2C[C@@]3([C@@H]1O)[C@@H](C[C@@H]2O)[C@@]12C4[C@@H]3C[C@@H]1[C@@](C)(CC[C@@H]2O)CN4CC	none
CC12CC(=O)C3C(CCC4CC=CCC43C)C1CCC2=O (configuration not stated)	none (no result: Tb PFK inh-1)
NC(=O)c1cn(C2CCCCC2)c2ccccc2c1=O	none
COc1ccc(OCC(=O)OCC(=O)Nc2ccc3[nH]c(=O)[nH]c3c2)cc1	Tb PFK inh-1 30.1µM | TbPFK ATP inconclusive | Tb PFK inh-2 inconclusive
COc1ccc(-n2c(=O)[nH]c3ccccc3c2=O)cc1	none
CN(C)C(=O)Oc1ccc(Br)cc1C(=O)Nc1ccc(F)c(Cl)c1	none
O=C(CC1SC(=O)N(c2ccccc2)C1=O)Nc1ccc(Br)cc1 (configuration not stated)	Tb PFK inh-1 19µM | TbPFK ATP inconclusive | Tb PFK inh-2 inconclusive
O=c1c2ccccc2sn1-c1ccc(F)cc1	Tb PFK inh-1 3.38µM | TbPFK ATP inactive | Tb PFK inh-2 inconclusive
COC(C)(C)CCCC(C)C/C=C/C(C)=C/C(=O)OC(C)C (configuration not stated)	none
COC(=O)C1=C(c2ccc(-c3ccccc3)c(F)c2)C[C@@H]2CC[C@H]1N2C(=O)N1CCOCC1	none
CCOP(=O)(Nc1ccc2oc(=O)c3ccccc3c2c1)OCC	Tb PFK inh-1 inconclusive | TbPFK ATP inactive | Tb PFK inh-2 inactive
O=C(COc1ccc(Cl)cc1)N(c1ccc(Cl)cc1)C1CN2CCC1CC2 (configuration not stated)	none
COC(=O)c1cccc(-n2sc3ccccc3c2=O)c1	Tb PFK inh-1 6.75µM | TbPFK ATP inconclusive | Tb PFK inh-2 inconclusive
Cc1ncc([N+](=O)[O-])n1CC(=O)Nc1ccc(F)c(F)c1	Tb PFK inh-1 inconclusive | TbPFK ATP inconclusive | Tb PFK inh-2 inconclusive
O=C(CN1CCOCC1)Nc1ncc(Cc2cccc(Cl)c2)s1	Tb PFK inh-1 inconclusive (no result: KCNH2 WT inh) | TbPFK ATP inconclusive | Tb PFK inh-2 inconclusive

Assay outcomes as filed in PubChem BioAssay.
